Data on 40 compounds can be found in PubChem BioAssay (Tox21).

SMILES strings stand for the structures. Activity calls are given as the source filed them. Calls follow the shape of the dose curve; as a rule, active = well fitted curve in the direction sought with a large enough effect in the repeat runs; inconclusive = weak or mixed curves; inactive = flat fitted curve, though single readings scatter.

This assay in a line: qHTS assay to test for compound auto fluorescence at 590 nm (red) in HepG2 cell free culture (AID 720684). To be noted: cell-free medium autofluorescence, red 540/590 nm; series mostly up to 91.3 µM. The source says: U.S. Tox21 Program National Center for Advancing Translational Sciences [NCATS] NIH Chemical Genomics Center [NCGC] U.S. Environmental Protection Agency [EPA] National Institutes of Environmental Health Sciences [NIEHS] National Toxicology Program [NTP] U.S. Food and Drug Administration [FDA] Tox21 Assay Overview: Compound auto fluorescence often interferes with screening of the compound library against various biological targets and signaling pathways. Some of these compounds may have fluorophoric properties. Such properties may interfere with the assay outputs resulting in false positives and/or negatives. To decrease such complications and ensure the compound activities are relevant in terms of biological response, the Tox21 10K compound library was screened for auto fluorescence. From the fluorophores used as reporter signals in our screening assays, the auto fluorescence equivalencies of compounds against three fluorophores have been evaluated: Triamterene, Fluorescein and Rose Bengal sodium for blue, green and red fluorescence, respectively. The fluorescence intensities were measured using Excitation/Emission wavelengths at 405/460nm, 485/535nm and 540/590nm for blue, green and red labels, respectively. This assay includes the red fluorescence data.
Tox21 Assay Protocol Summary: 5 uL of culture medium (MEM containing 10% FBS) per well was dispensed into black wall/clear bottom 1536-well plates using a Multidrop Combi Dispenser (ThermoFisher Scientific, Waltham, MA). After 23 nL compound or DMSO vehicle was transferred into assay plate by a pintool work station (Kalypsys, San Diego, CA), fluorescence intensities in the assay plates were measured by an Envision (PerkinElmer, Shelton, CT) plate reader using three labels for measuring blue, green and red fluorescence at […] 460, 535 and 590nm respectively.
Background: Quantitative high-throughput screening tests each substance at several concentrations.
Consider `CCc1cccc(C)c1N(C(=O)CCl)C(C)COC` (stereo not given), for which the call was inactive. Then `O=Cc1cccc(Oc2ccccc2)c1`, with “inactive”; and `CNC(=O)Oc1ccccc1OC(C)C`, with “inactive”; and `Cc1[nH]c(=O)n(C(C)(C)C)c(=O)c1Cl`, with “inactive”. On to `CC(C)C#N`, for which the result was inactive. As for `Nc1ccccc1C(=O)O`, the compound was classed as inactive.

For `NCCc1ccc(O)cc1`, the compound was classed as inactive.

For `CCC[CH2][Sn]([Cl])([Cl])[Cl]`, the result was inactive. As for `c1ccc(OP(Oc2ccccc2)Oc2ccccc2)cc1`, the call was inactive.

Turning to `C=CC(N)=O`, the result was inactive. `c1ccc2c(c1)oc1ccccc12`: the compound was called inactive. On to `C=CCO`, for which the result was inactive. As to `C[C@]12CC[C@H]3[C@@H](CC[C@@]45O[C@@H]4C(O)=C(C#N)C[C@]35C)[C@@H]1CC[C@@H]2O`, the compound was called inactive. For `CN1C(=O)CN=C(c2ccccc2)c2cc(Cl)ccc21`, the compound was called inactive. For the compound `CCCCOC(=O)c1ccccc1C(=O)OCCCC`, the compound was classed as inactive. Under `CCN(CC)c1ccccc1` stands “inactive”; under `CC(C)=C[C@@H]1[C@@H](C(=O)OCc2coc(Cc3ccccc3)c2)C1(C)C`, “inactive”. In the case of `Cc1ccc([N+](=O)[O-])cc1C`, the result was inactive.

Turning to `Cn1cc(-c2ccccc2)c(=O)c(-c2cccc(C(F)(F)F)c2)c1`, the compound was called inactive. In the case of `CC1C=[C-]C=C1.[C-]#[O+].[C-]#[O+].[C-]#[O+].[Mn]`, the outcome was inactive. For the compound `Clc1ccccc1Cl`, the call was inactive. With `ClCCBr`, the compound was classed as inactive.

For `CC(C)NC(=O)N1CC(=O)N(c2cc(Cl)cc(Cl)c2)C1=O`, the result was inactive. Then `CCCCCCCCCCCC#N`, with “inactive”; and `CC(C)N1C(=O)c2ccccc2NS1(=O)=O`, with “inactive”; and `CC(Oc1ccc(Cl)cc1Cl)C(=O)O` (stereo not given), with “inactive”. Under `CCCC1COC(Cn2cncn2)(c2ccc(Cl)cc2Cl)O1` (stereo not given) stands “inactive”.

For `COC(=O)NC(=S)Nc1ccccc1NC(=S)NC(=O)OC`, the outcome was inactive. For `O=c1n(Cl)c(=O)n(Cl)c(=O)n1Cl`, the outcome was inactive. Take `Nc1ccc(Oc2ccc(N)cc2)cc1`: the outcome was inactive. As to `O=[N+]([O-])c1ccc(Oc2ccc(Cl)cc2Cl)cc1`, the result was inactive.

For `O=C(O)c1ccccn1`, the result was inactive. For the compound `O=S(=O)(c1ccc(Cl)cc1)c1cc(Cl)c(Cl)cc1Cl`, the call was inactive.

As for `CN(C)N=O`, the call was inactive. `C=C(C)CCl`: the compound was called inactive.

In the case of `CC(C)OC(=O)Nc1cccc(Cl)c1`, the outcome was inactive. Take `CCCCCCCCCl`: the call was inactive. Consider `[N-]=[N+]=[N-]`, for which the compound was classed as inactive. On to `Cc1ccccc1O`, for which the call was inactive. Consider `CC(C)(C)OOC(C)(C)C`, for which the result was inactive.
